# Source: PubChem BioAssay (National Center for Advancing Translational Sciences (NCATS))
# A selection: hits, their analogues and other compounds. The true share with any hit is near 3.2%.
# RE007 growth inh – less growth of the S. pombe RE007 Vpr strain. S. pombe RE007 Vpr strain, BacTiter-Glo ATP luminescence, 24 h. Potency, µM (highest dose often 92.2 µM), usual class: inhibitors. actives 0.21% (n = 360,000); active = well fitted falling curve with a large enough effect; inconclusive = small, poorly fitted or top-dose-only effect; inactive = no such curve, though single readings can be large or run the other way; note: nearly all actives have a fitted effect of over 50% in size
#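 Fission yeast RE007 carrying one integrated HIV-1 vpr copy, seeded at OD 0.01 in PMG+AL medium with 23 nL pinned compound. Grown 24 h at 30 degrees; viability read by BacTiter-Glo luminescence after 5 min.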
# AmpC inh detg – blocks E. coli AmpC beta-lactamase in detergent assay | actives 0.041% (n = 370,000) | AmpC hydrolysis of nitrocefin, absorbance 480 nm, 0.01% Triton | Potency, µM (series often up to 114 µM), actives largely listed as inhibitors; note: nearly all actives have a fitted effect of over 25% in size
# Target sequence (P00811 whole entry, looked up): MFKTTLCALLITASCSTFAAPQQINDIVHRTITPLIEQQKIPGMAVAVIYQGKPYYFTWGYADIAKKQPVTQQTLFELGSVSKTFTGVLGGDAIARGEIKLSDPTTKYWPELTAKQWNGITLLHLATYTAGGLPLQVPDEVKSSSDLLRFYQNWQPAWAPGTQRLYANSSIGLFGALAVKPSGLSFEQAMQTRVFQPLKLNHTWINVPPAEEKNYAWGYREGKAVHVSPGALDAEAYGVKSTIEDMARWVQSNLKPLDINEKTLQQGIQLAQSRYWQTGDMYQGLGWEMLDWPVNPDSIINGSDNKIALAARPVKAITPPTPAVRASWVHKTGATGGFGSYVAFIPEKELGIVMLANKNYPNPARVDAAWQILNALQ
#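 20 mM phosphate pH 7.0 + 0.01% (detergent screen) or 0.0001% Triton X-100; 5.3 nM AmpC reagent; cpd preinc 15 min RT; nitrocefin (800 uM stock) to start; A480 q20 s × 4 min; Activity was normalised to no-enzyme and no-compound control wells.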
# AMA1 RON2 block – inhibitors of Plasmodium falciparum AMA1-RON2 interaction | AlphaScreen AMA1-biotinylated RON2 peptide binding | Potency, µM (series often up to 58.2 µM), hits mostly inhibitors | actives 0.2% (n = 360,000) | AID 720542; note: nearly all actives have a fitted effect of over 45% in size
#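 AMA1 (3D7) with his tag at 25 nM final met compounds first, then biotinylated RON2 peptide at 25 nM; detection used donor plus acceptor beads, 10 µg/mL apiece, read by AlphaScreen after 30 min at room temperature.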
# AmpC inh no detg – blocks E. coli AmpC beta-lactamase in detergent-free assay; AmpC nitrocefin hydrolysis, absorbance 480 nm, 0.0001% Triton; Potency, µM (top dose mostly 57.1 µM), usual class: inhibitors; actives 0.52% (n = 330,000); P00811; AID 485341; note: nearly all actives have a fitted effect of over 20% in size
#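 AmpC (5.3 nM in the dispensed reagent) in 20 mM phosphate pH 7.0 with 0.01% (detergent screen) or 0.0001% Triton X-100 was preincubated with compounds for 15 min at room temperature. Nitrocefin was then added from an 800 uM solution, and hydrolysis was followed at 480 nm.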
# Sm TGR inh – S. mansoni TGR enzyme inhibition; Q962Y6; purified TGR, DTNB reduction, TNB absorbance 405 nm; Potency, µM (doses to about 114 µM), usual class: inhibitors; actives 3% (n = 360,000); AID 485364; note: nearly all actives have a fitted effect of over 60% in size
#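 TGR 20 nM + NADPH 100 uM (dispensed conc.), cpd preinc 15 min RT; start with NADPH (500 uM addition) then DTNB (15 mM addition). Kinetic TNB absorbance, 405 nm filter. Four-parameter Hill fit across titration.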
# Numbers stand for hits; . = inactive; ? = inconclusive; / = no result given; [ ] = remark or other dose. Unless noted, calls come from the whole dose curve; as a rule, active = well fitted curve in the direction sought with a large enough effect; inconclusive = small, poorly fitted or top-dose-only effect, or another doubt; inactive = no such curve, though single readings can be large; an effect the other way counts as inactive or inconclusive.
SMILES,RE007 growth inh,AmpC inh detg,AMA1 RON2 block,AmpC inh no detg,Sm TGR inh
Cc1cccc(NC(=O)c2cccc(S(=O)(=O)Nc3c(C)n(C)n(-c4ccccc4)c3=O)c2)c1,.,/,.[11.6 µM],/,/
COc1cc(/C=N/NS(=O)(=O)c2ccc(C)c([N+](=O)[O-])c2)cc([N+](=O)[O-])c1O,.,.,.,.,?
COc1ccc2c(c1)OC1=C(C(=O)CCC1)C2C1=C(O)CCCC1=O (centres undefined),.,.,.,.,17.8µM
O=C(NCc1ccccc1Cl)C1CCCN(C(=O)c2cnn(-c3ccccc3)c2-n2cccc2)C1 (centres undefined),/,.,/,/,.
CCc1cc2c(=O)[nH]c(N3CCCC3)nc2s1,.,.,.,.,.
OCCNc1nc(Cl)nc(NCc2ccco2)n1,.,.,.,.,.
C[n+]1cccc(C2C(C#N)=C(N)Oc3c2ccc2ccccc32)c1 (centres undefined),.,.,.,.,40µM
Cc1cn2c(=O)c(S(=O)(=O)NCc3ccccc3Cl)c(C)nc2s1,/,.,/,/,.
COc1ccc(C2Nc3cccc4cccc(c34)N2)cc1Br,.,.,.,.,25µM
COc1cc(OC)cc(C(=O)Nc2cc(NC(=O)c3ccco3)ccc2OC)c1,.,.,.,.,.
Cc1cc(C=O)c(C)n1-c1cc(C(F)(F)F)ccc1N1CCOCC1,.,.,.,/,50µM
Cn1c(O)c(C(=Nc2ccccc2)SCc2ccc(Cl)cc2)c(=O)n(C)c1=O,.,.,.,.,20µM
Cc1cc(C(=O)NNc2ccc(C)c(C)c2)no1,.,.,.,.,50µM
COc1cc(N=c2ssnc2Cl)cc(OC)c1,?,.,.,.,79µM
COC(=O)c1c(N)n(-c2cc(Cl)cc(Cl)c2)c2nc3ccccc3nc12,/,.,/,/,.
O=C(/C=C/c1ccc(Br)o1)OCc1ccccc1,.,.,.,.,22µM
O=c1c2cc(C(F)(F)F)ccc2sn1-c1ccccc1,8.9µM,/,.,/,/
COc1cc(NC(=O)CC(C)n2nc(C)cc2C)cc(OC)c1 (centres undefined),/,.,/,/,.
OC(C#CCN1CCOCC1)(c1ccccc1)C1CC1 (centres undefined),.,.,.,.,50µM
O=c1c2cc(F)ccc2sn1-c1ccccc1,11µM,.,.,.,.
CCN(CC(=O)Nc1ccc(Br)cc1)CC(=O)Nc1cc(C)on1,.,.,.,.,50µM
COc1ccc(OC)c(Nc2nc(N)nc(CCl)n2)c1,.,.,.,.,32µM
COc1ccc(N(Cc2nnc3n2CCCCC3)C(=O)Nc2ccc(Cl)cc2)cc1Cl,/,.,/,/,.
O=c1cc(-c2ccccc2)[nH]c2nc3ccccc3n12,.,.,.,.,.
Cc1ccc(Nc2ccc3nonc3c2[N+](=O)[O-])cc1,.,.,.,.,.
SMILES,RE007 growth inh,AmpC inh detg,AMA1 RON2 block,AmpC inh no detg,Sm TGR inh
CCOC(=O)c1cccc(NC(=O)c2ccc3c(c2)nnn3C2CCCC2)c1,/,.,/,/,.
CC(OC(=O)c1ccc(NC(=O)CC#N)cc1)C(=O)Nc1ccc(Oc2ccccc2)cc1 (centres undefined),/,.,/,6.3µM,.
Cc1ccc(NC(=O)CN2C(=O)S/C(=C/c3ccc(-c4cc(C(=O)O)ccc4C)o3)C2=O)cc1C,.,.,.,.,.
O=C(NCC1CCCO1)C1CCN(C(=O)c2ccc(Br)cc2)CC1 (centres undefined),.,.,.,3.98µM,.
Cc1ccc(S(=O)(=O)NC(=O)Nc2nnc(C)s2)cc1,.,.,.,0.4µM,.
CC(C)CNS(=O)(=O)c1ccc(CCC(=O)N2CCOCC2)cc1,.,.,.,0.22µM,.
COc1ccccc1CNS(=O)(=O)c1ccc2c(c1)NC(=O)CC(=O)N2,/,.,/,/,.
Cc1cc(C)nc(Nc2ncc(O)n2-c2ccc(C)c(Cl)c2)n1,?,.,.,0.32µM,.
CCn1c2ccccc2c2cc(NC(=O)c3ccc(Br)o3)ccc21,.,.,.,.,11µM
O=C(c1ccc(Br)o1)N1N=C(c2ccc(Cl)cc2)CC1c1ccco1 (centres undefined),.,.,.,.,45µM
Cc1ccc(Sc2cc(NCCCO)c([N+](=O)[O-])c3nonc23)cc1,.,.,.,.,3.55µM
Cc1nc2c3cccnc3nn2c(C)c1CCC(=O)NCc1ccccc1Cl,/,.,/,/,.
CN(C(=O)c1cc(-c2ccccc2O)on1)c1ccccc1,/,.,/,/,.
Cc1ccc(NC2CC(=O)N(Cc3ccccc3)C2=O)cc1 (centres undefined),.,.,.,.,.
CCOc1cccc(C2c3c(oc4ccccc4c3=O)C(=O)N2c2nc(C)c(C(=O)OC)s2)c1 (centres undefined),/,.,/,/,.
CN1CCN(C(=O)C2=C[C@@H](c3ccc(C(F)(F)F)cc3)C[C@@H](OCCCCO)O2)CC1,.,.,.,.,45µM
Cc1ccc(-n2nc3cc(C)c(NC(=O)c4ccc(-c5ccccc5)o4)cc3n2)cc1,/,.,/,/,.
COc1ccccc1NS(=O)(=O)c1cn(C)c(C)n1,/,.,/,/,.
COc1ccc2c(Sc3ccccc3)c(C(=O)NCc3cc(Br)ccc3OC)[nH]c2c1,/,.,/,/,.
O=C(Nc1nc(-c2ccncc2)cs1)C1c2ccccc2Oc2ccccc21,.,.,.,.,.
O=C(Nc1nc(-c2ccccc2)cs1)C1c2ccccc2Oc2ccccc21,.,.,.,0.18µM,.
CCc1ccc(S(=O)(=O)Nc2cc(SCC(=O)O)c(O)c3ccccc23)cc1,.,?,?,.,6.31µM
CC1CC(C)(C)N2C(=O)C(=C(C#N)C#N)c3cccc1c32 (centres undefined),.,.,.,.,5.6µM
Oc1ccc(C(c2nnnn2C2CCCCC2)N2CCOCC2)cc1 (centres undefined),.,.,.,.,2.8µM
Cc1ccc(CNC(=O)c2ccc(CS(=O)(=O)Cc3ccc(C)cc3)o2)cc1,/,.,/,/,.
CCCc1[nH]nc2c1C(c1ccc(OCCN3CCOCC3)c(OC)c1)C(C#N)=C(N)O2 (centres undefined),.,.,.,.,.
O=C(O)CCCCCNS(=O)(=O)/C=C/c1ccccc1,.,.,.,.,/
CCC(=O)Nc1nc(-c2ccc3c(c2)OCCO3)cs1,.,?,.,40µM,.
COc1ccc(CCNc2nc3ccccc3c3nc(-c4cccc(C)c4)nn23)cc1OC,/,.,/,/,.
Cc1cccc(N=C2NN=C(c3ccccc3F)CS2)c1C,.,.,.,12.6µM,.
